The text below walks through data of PubChem BioAssay (NCI).

Several values for one entry are separate records, joined by “and”; a condition that tells them apart may be missing. Equal entries are not always repeated. Compounds without any hit were thinned out: in the full panel of roughly 83,000, 20% have a hit.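 Cell lines were cultured in 96-well plates, exposed to a single compound concentration, and assessed for percent growth 48 hours later.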 Activity calls are given as the source filed them.

This assay deals with OVCAR-5 ovarian. The experiment in a line: NCI-60 one-dose screen, 48 h (100 = growth as untreated, 0 = no growth, -100 = all killed). To be noted: 10 µM unless noted. The protocol:
Growth inhibition of the OVCAR-5 human tumor cell line is measured as a screen for anti-cancer activity. Cells are grown in 96 well plates and exposed to the test compound for 48 hours. Compounds are tested at a single concentration, which is 10^-5 M for most compounds. The reported endpoint is percent growth (GI% or GIPRCNT), where numbers from 0 - 100% represent growth inhibition, and numbers from -100% - 0 represent cell death. For example, a value of 40 represents 60% growth inhibition. A value of 0 means no net growth occurred over the course of the experiment. A value of -40 indicates 40% of cells at the beginning of the experiment died by the end of the experiment. A value of -100 means all cells are dead at the end of the experiment.
NCI-60 Human Tumor Cell Lines Screen was performed using the standard one-dose NCI protocol, which is described in more detail at https://dtp.cancer.gov/discovery_development/nci-60/default.htm.
Compounds with GIPRCNT values below 10 were considered active. Activity score was based on GIPRCNT using the following formula: […]
Score is 0 for GIPRCNT values of 100 or above, 50 for GIPRCNT values of 0, and 100 for GIPRCNT values of -100.
Regarding `O=C1C=CC(O)=CC1=P(c1ccccc1)(c1ccccc1)c1ccccc1`, the growth was 74.7% (inactive).

Take `Cc1nc(Sc2nc3ccc([N+](=O)[O-])cc3s2)sc1C`: the growth is 34.8% (inactive).

As to `CCCCC(CCc1ccc([N+](=O)[O-])cc1)(C(C)=O)C(=O)OCC` (stereo not given), the growth was 105% (inactive).

For the compound `CC(O)C(O)C(O)C(O)C(O)C(=O)NNc1ccccc1` (stereo not given), the growth is 84.6% (inactive).

For the compound `C(=N\Nc1ccc2ccccc2n1)/c1ccccn1`, the growth is 47.4% (inactive).

Take `NC(CS/C(Cl)=C/Cl)C(=O)O` (stereo not given): the growth was 99.8% (inactive).

`c1ccc2sc(SSN3CC4CCC(CC4)C3)nc2c1`: the growth is 112% (inactive).

Consider `CC1(O)CCCCCC1`, for which the growth was 105% (inactive).

In the case of `O=C(CCl)N1c2ccccc2Sc2c1ccc1ccccc21`, the growth was 108% (inactive).

As to `O=C(c1ccccc1)N(CCCl)C(=O)N(CCCl)C(=O)c1ccccc1`, the growth was 91% (inactive).

For `CCN(CC)CC(O)CNc1ccc(NCC2CO2)c2c1C(=O)c1ccccc1C2=O` (stereo not given), the growth was -4.14% (active).

On to `CCCCCCCCCCCCN1C(C)=CS/C1=C\C=C\c1scc(C)[n+]1CCCCCCCCCCCC`, for which the growth was 61% (inactive).

Consider `Cc1cc(C(N)=O)cc(C)c1C(=O)OCCCl`, for which the growth was 108% (inactive).

On to `COc1cc2c(c(OC)c1OC)-c1ccc(NCc3ccccc3)c(=O)cc1[C@@H](NC(C)=O)CC2`, for which the growth is 41.8% (inactive).

Consider `COc1cc(NC(=O)C2=C(C)NC(C)=C(C(=O)Nc3cc(OC)c(Cl)cc3OC)C2c2cccc([N+](=O)[O-])c2)c(OC)cc1Cl`, for which the growth was 34.4% (inactive).

Turning to `S=C=Nc1ccc(N2CCOCC2)cc1`, the growth was 97.6% (inactive).

With `O=C(NOC(=O)c1ccccc1)c1ccccc1`, the growth is 109% (inactive).

In the case of `Cc1cc(C)c(C#N)c(Sc2nc(C)c([N+](=O)[O-])c(C)c2C#N)n1`, the growth was 90.1% (inactive).

As to `CCCC[n+]1c(/C=C\c2c(OC)cc(OC)cc2OC)ccc2ccccc21`, the growth is 24.3% (inactive).

For the compound `Cc1cc2nc(CC(=O)c3ccncc3)c(=O)[nH]c2cc1C`, the growth is 97.2% (inactive).

For the compound `OC(c1cc2ccc(C(F)(F)F)cc2c2cc(C(F)(F)F)ccc12)C1CCCCN1` (stereo not given), the growth was -99% (active).

Turning to `O=C1C=CC(=O)N1c1cccc2c1CCCC2`, the growth is 103% (inactive).

In the case of `Oc1c(Cl)cc(Cl)cc1C(c1cc(Cl)cc(Cl)c1O)C(Cl)(Cl)Cl`, the growth is 1.83% (active).

With `CCOC(=O)C1(C)CCCC1N` (stereo not given), the growth is 106% (inactive).

Turning to `Cc1ccc2c(c1)sc(-c1ccc(N(C)C)cc1)[n+]2C`, the growth is 14.4% (inactive).

For `CCOc1ccc2c(c1)/C(=C\C=C\C1CC(C)C3CC(OCC)CCC3N1CC)CC(C)N2CC` (stereo not given), the growth is 33.6% (inactive).

Turning to `CCN(CC)CCNc1ccc([N+](=O)[O-])c2sc3ccccc3c(=O)c12`, the growth was 45% (inactive).

`O=C(CBr)c1ccc(OC(=O)c2ccccc2)cc1`: the growth was 102% (inactive).

In the case of `Fc1ccc(NCCS)cc1`, the growth was 104% (inactive).

For `CCCCOS(=O)(=O)c1ccccc1`, the growth is 95.8% (inactive).

Turning to `OC(CSc1ccccc1)CN1CCN(c2ccc(Cl)cc2)CC1` (stereo not given), the growth is 102% (inactive).

Take `NC1=C(Br)C(=O)c2ncccc2C1=O`: the growth was -49.4% (active).

On to `O=C(c1ccccc1)c1cc2ccccc2oc1=O`, for which the growth is 102% (inactive).

For `CCOc1ccc(Nc2nc3c(s2)C(=O)c2ccccc2C3=O)cc1`, the growth was 112% (inactive).

Take `O=[N+]([O-])/C(=C/c1ccccc1)c1ccccc1`: the growth is 103% (inactive).

For `OC(c1cc(-c2ccc(C(F)(F)F)cc2)nc(C(F)(F)F)c1)C1CCCCN1` (stereo not given), the growth was 30.4% (inactive) and -33.3% (active) and 61% (inactive).

With `CCC1C[N+]2=C(c3cc(OC)c(OC)cc3CC2)c2c1cc1n2CCc2cc(OC)c(OC)cc2-1` (stereo not given), the growth was 79.7% (inactive).

For `O=C(/C=C/C(Cl)(Cl)Cl)Nc1ccc(Cl)cc1`, the growth is 93.7% (inactive).

Take `CCN1CCCC(Nc2cc(C)nc(/N=C(/N)Nc3ccc(Cl)c(Cl)c3)n2)C1` (stereo not given): the growth is 13% (inactive).

Turning to `Cc1oc2c(C)c3oc(=O)cc(C)c3cc2c1CCl`, the growth was 77.3% (inactive).
